# Where “and” joins values, the source holds several entries; their conditions need not be identical. Identical values can stand only once. More than one record can exist for a structure, and the calls need not agree. Calls of active or inactive are those of the source. How the source made its calls: active means hit-call score of the fitted dose curve at least 0.9, where 1 is the maximum; inactive means score below 0.9.
# Read-out: Intercellular Adhesion Molecule 1 (ICAM1), ICAM1 (gene 3383)
# Assay: BSK_hDFCGF_ICAM1: BioMAP Diversity Plus: hDFCGF Assay for Intercellular Adhesion Molecule 1 (ICAM1) Biomarker Activity (AID 2284287)
# Conditions: primary human foreskin fibroblasts
# Protocol: BSK_hDFCGF is a cell-based, multiplexed-readout assay that uses foreskin fibroblast, a human skin primary cell, with measurements taken at 24 hours after chemical dosing in a 96-well plate.BSK_hDFCGF_ICAM1 is an assay component measured in the BSK_hDFCGF assay. It measures ICAM-1 antibody related to regulation of gene expression using ELISA technology.Data from the assay component BSK_hDFCGF_ICAM1 was analyzed at the endpoint, BSK_hDFCGF_ICAM1, in the positive analysis fitting direction relative to DMSO as the negative control and baseline of activity. Using a type of binding reporter, gain or loss-of-signal activity can be used to understand protein changes. To generalize the intended target to other relatable targets, this assay endpoint is annotated to the 'cell adhesion molecules' intended target family, where the subfamily is 'Immunoglobulin CAM'.
# The levels of cell surface (or secreted, indicated by the prefix "s") biomarker endpoints were measured by ELISA. Overt cytotoxicity to cells in confluent adherent cultures (all systems other than the BT system) was assessed by measuring total protein levels using sulforhodamine B (SRB) staining in parallel cultures at the time of biomarker measurements, indicated as SRB endpoints. For proliferation assays for adherent cell types, individual cell types are cultured at sub-confluence and relative cell numbers quantified by SRB staining at time points optimized for each system (48 h: 3C and CASM3C systems; 72 h: BT and HDF3CGF systems; 96 h: SAg system). SRB was performed by staining cells with 0.1% SRB after fixation with 10% TCA and reading wells at 560 nm.Viability and proliferation of PBMC (T cells) was quantified by Alamar Blue reduction for the SAg and BT systems. For PBMC viability (referred to as PBMC Cytotoxicity within the assay endpoint names), cells were plated (75,000/well in a 96-well plate) and then chemical samples added for 1 h before addition of activators, SEB and TSST-1 (20 ng/mL final concentration each). Cells were incubated for 90 h. Then, Alamar Blue (20 uL/well) (Invitrogen, Cat DAL1100) was added for 6 h, and the plates were read with a fluorescence microplate reader at 546/580 nm (excitation/emission). For PBMC proliferation, cells were plated and activated as above but incubated for only 16 h prior to addition of Alamar Blue. Plates were read after 6 h.
SMILES,outcome,AC50
O=C(O)C(F)(F)C(F)(F)C(F)(F)C(F)(F)C(F)(F)C(F)(F)C(F)(F)C(F)(F)C(F)(F)C(F)(F)C(F)(F)C(F)(F)F,inactive,8.71 µM (active)
C=CC(F)(F)C(F)(F)C(F)(F)C(F)(F)C(F)(F)C(F)(F)C(F)(F)C(F)(F)F,inactive,–
FC(F)(F)C(F)(F)CNCC(F)(F)C(F)(F)F,inactive,–
CCCCC(CC)COP(=O)(O)OCC(CC)CCCC (stereo not given),inactive,–
FC(F)(F)C(F)(F)C(F)(F)N(C(F)(F)C(F)(F)C(F)(F)F)C(F)(F)C(F)(F)C(F)(F)F,inactive,–
OCCCC(F)(F)C(F)(F)C(F)(F)F,inactive,–
O=C(O)C(F)(F)C(F)(F)C(F)(F)C(F)(F)C(F)(F)C(F)(F)C(F)(F)C(F)(F)C(F)(F)C(F)F,inactive,14.5 µM (active)
COC(=O)CCC(F)(F)C(F)(F)C(F)(F)C(F)(F)F,inactive,–
FC(F)(F)C(F)(F)C(F)(F)C(F)(F)C(F)(F)C(F)(F)CC1CO1 (stereo not given),inactive,–
C=CC(=O)OCC(F)(F)C(F)(F)C(F)(F)C(F)(F)COC(=O)C=C,–,10.6 µM (active) and 10.3 µM (active)
FC(F)(I)C(F)(F)C(F)(F)C(F)(F)I,–,49.8 µM (active) and 46 µM (active) and 53.4 µM (active)
OCC(F)(F)C(F)(F)C(F)(F)C(F)F,inactive,–
C=C(C)C(=O)OCCC(F)(F)C(F)(F)C(F)(F)C(F)(F)C(F)(C(F)(F)F)C(F)(F)F,inactive,–
OCC(F)(F)C(F)(F)C(F)(F)C(F)(F)C(F)(F)C(F)F,inactive,–
OCC(F)(F)C(F)(F)C(F)(F)F,inactive,–
O=S(=O)(OCC(F)F)C(F)(F)F,inactive,–
O=C(O)C(F)(F)C(F)(F)C(F)F,inactive,–
O=P(O)(O)OCCC(F)(F)C(F)(F)C(F)(F)C(F)(F)C(F)(F)C(F)(F)F,inactive,–

SMILES,outcome,AC50
CCCCCCOC(=O)c1ccccc1O,–,37.9 µM (active) and 29.9 µM (active)
C=CC(=O)OCC(F)(F)C(F)(F)C(F)(F)C(F)(F)C(F)(F)C(F)(F)C(F)(F)F,inactive,–
Cc1ccc(S(=O)(=O)OCC(F)(F)C(F)(F)C(F)(F)C(F)(F)C(F)(F)C(F)F)cc1,inactive,–
O=C(O)C=C(C(F)(F)F)C(F)(F)F,inactive,–
CC(C)(C)C(=O)CC(=O)C(F)(F)C(F)(F)C(F)(F)F,inactive,–
C=CC(F)(F)C(F)(F)C(F)(F)C(F)(F)C(F)(F)C(F)(F)C(F)(F)C(F)(F)C=C,inactive,–
C=C(C)C(=O)OCC(F)(F)C(F)(F)C(F)(F)C(F)(F)C(F)(F)C(F)(F)C(F)(F)F,inactive,–
O=C(Cl)C(F)(F)C(F)(F)C(F)(F)C(F)(F)C(F)(F)C(F)(F)C(F)(F)C(F)(F)F,inactive,16.5 µM (active) and 19.9 µM (active)
FC(F)(F)C(F)(F)C(F)(F)C(F)(F)C(F)(F)C(F)(F)C(F)(F)C(F)(F)F,inactive,–
N=C(N)C(F)(F)C(F)(F)C(F)(F)C(F)(F)C(F)(F)C(F)(F)C(F)(F)F,inactive,30 µM (active)
O=C(O)C(F)(F)C(F)(F)C(F)(F)C(F)(F)F,inactive,–
OCC(F)(F)C(F)(F)C(F)(F)C(F)(F)C(F)(F)C(F)(F)F,inactive,–
O=C(O)C(F)(F)C(F)(F)F,inactive,–
O=C(O)C(F)(OC(F)(F)C(F)(OC(F)(F)C(F)(OC(F)(F)C(F)(F)C(F)(F)F)C(F)(F)F)C(F)(F)F)C(F)(F)F (stereo not given),inactive,–
OCCCC(F)(F)C(F)(F)C(F)(F)C(F)(F)C(F)(F)C(F)(F)C(F)(F)F,–,18.3 µM (active) and 20.1 µM (active)
FC(F)(Br)C(F)(F)C(F)(F)C(F)(F)C(F)(F)C(F)(F)Br,inactive,–
O=C(O)C(F)(OC(F)(F)C(F)(OC(F)(F)C(F)(F)C(F)(F)F)C(F)(F)F)C(F)(F)F (stereo not given),inactive,–
C=C(C)C(=O)OCC(F)(F)C(F)(F)C(F)(F)F,inactive,–

# Reference: PubChem BioAssay (EPA / NIEHS)
